# Source: PubChem BioAssay
# The list is not random: actives were taken first. Their share in the collection is about 15%.
# ELG1 DNA repair = ELG1-dependent DNA repair inhibition | HEK293T ELG1-luciferase reporter, luminescence, 16 h; DNA damage induced by 5-fluorouridine | Potency, µM (series often up to 46.1 µM), without a hit: at the highest dose activity change, negative = inhibition, most hits filed as inhibitors | hit rate 2.3% among 330,000 | AID 504467; also: nearly all actives have a fitted effect of over 55% in size
#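 Quantitative HTS, concentration-response format. 2,000 cells/well co-treated with 5-fluorouridine and compound, 16 hr in 5% CO2 at 37 °C; ONE-Glo luminescence read after 30 min.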
# RORgamma inh = ROR gamma (mouse) transcription inhibition | P51450 | Drosophila S2 Gal4-RORgamma UAS-luciferase reporter, 20 h | Potency, µM (doses to about 53.6 µM), for the others: at the top dose activity change, negative = inhibition, hits mostly inhibitors | hit rate 5.4% among 310,000; also: nearly all actives have a fitted effect of over 60% in size
# Target sequence (P51450 whole entry, looked up, the tested form may be a part): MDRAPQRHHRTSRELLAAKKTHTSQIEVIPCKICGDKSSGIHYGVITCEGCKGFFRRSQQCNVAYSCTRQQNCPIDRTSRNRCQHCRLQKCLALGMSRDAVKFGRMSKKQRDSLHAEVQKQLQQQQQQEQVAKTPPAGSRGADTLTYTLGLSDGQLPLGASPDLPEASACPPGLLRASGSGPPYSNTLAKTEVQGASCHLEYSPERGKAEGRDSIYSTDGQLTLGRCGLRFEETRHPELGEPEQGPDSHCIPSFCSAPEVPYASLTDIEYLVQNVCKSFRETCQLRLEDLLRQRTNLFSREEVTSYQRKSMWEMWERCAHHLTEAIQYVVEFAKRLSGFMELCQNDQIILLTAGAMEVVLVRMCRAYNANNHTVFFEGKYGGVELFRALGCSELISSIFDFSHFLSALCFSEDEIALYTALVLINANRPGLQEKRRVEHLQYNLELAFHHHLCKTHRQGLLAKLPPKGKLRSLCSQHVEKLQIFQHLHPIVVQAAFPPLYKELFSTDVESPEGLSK
#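 Stably transfected Drosophila Schneider cells are the test system, with ROR gamma fused to Gal4 and luciferase under UAS control; luminescence is read after 20 hr of 700 uM copper sulfate induction at ambient temperature.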
# DT40 TDP1 CPT = DT40-hTDP1 cell growth loss with CPT | chicken DT40 Tdp1-/-;hTDP1 cells + 20 nM CPT, ATP luminescence, 48 h | Potency, µM (doses to about 46.2 µM), without a hit: at the top dose activity change, negative = growth inhibition, actives largely listed as inhibitors | hit rate 12% among 420,000 | AID 686979; also: nearly all actives have a fitted effect of over 55% in size
#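 Chicken DT40 Tdp1-/- cells complemented with human TDP1, 400 cells/well, exposed to compounds plus 20 nM camptothecin for at least 48 h at 37 C; viability read as ATP content by CellTiter-Glo luminescence.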
# TDP1 cell noCPT = qHTS for Inhibitors of human tyrosyl-DNA phosphodiesterase 1 (TDP1): qHTS in cells in absence of CPT; hit rate 15% among 420,000; DT40 Tdp1-/- hTDP1 cells, no CPT, ATP luminescence, 48 h; Potency, µM (doses to about 46.2 µM), for inactives: at the top dose activity change, negative = growth inhibition, actives largely listed as inhibitors; also: nearly all actives have a fitted effect of over 55% in size
#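 Compound effects on proliferation are scored in DT40 Tdp1-/-;hTDP1 cells in the absence of CPT. ATP levels (CellTiter-Glo luminescence) are recorded after a ≥48 hr, 37 °C incubation.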
# VP16 counter = counter-screen for ROR gamma inhibitors: Gal4-VP16 reporter; Potency, µM (top dose mostly 53.6 µM), without a hit: at the top dose activity, negative = inhibition, usual class: inhibitors; Drosophila S2 Gal4-VP16 UAS-luciferase, luminescence, 20 h; hit rate 3.5% among 310,000;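 also: Gal4-VP16 expression switched on by copper sulfate through the metallothionein promoter; nearly all actives have a fitted effect of over 50% in size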
# ALOX12 inh = blocks human arachidonate 12S-lipoxygenase; hit rate 1.1% among 580,000; purified 12hLO, xylenol orange hydroperoxide absorbance; AID 1671190; Potency, µM (top dose mostly 108 µM), for the others: at the top dose activity change, negative = inhibition, actives largely listed as inhibitors; P18054
#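 Hydroperoxide product was detected by ferrous iron/xylenol orange as the 573 to 405 nm absorbance ratio. Arachidonic acid at 40 uM (final) was turned over for 30 min at room temperature by 150 nM human 12hLO, pH 7.0 Hepes buffer, after 15 min compound preincubation.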
# An asterisk follows results filed as active; i = inactive; ? = inconclusive; · = not tested or not shown; [ ] = another dose, or the depositor's remark. Calls follow the shape of the dose curve; as a rule, active = well fitted curve in the direction sought with a large enough effect; inconclusive = small, poorly fitted or top-dose-only effect, or another doubt; inactive = no such curve, though single readings can be large; an effect the other way counts as inactive or inconclusive. % is scaled to controls: 0 for no effect and ±100 for the full control effect; potency is read from the fitted curve at half-maximal effect.
SMILES,ELG1 DNA repair,RORgamma inh,DT40 TDP1 CPT,TDP1 cell noCPT,VP16 counter,ALOX12 inh
Cc1cccc(OCC(=O)Nc2onc3c2CC(C)CC3)c1 (stereo not drawn),·,·,·,·,·,10.3%
COCCN1C(=O)CCC2(C(=O)Nc3cc(OC)cc(OC)c3)CCCC=C12 (stereo not drawn),·,·,·,·,·,61.6%
CCOc1ccccc1Oc1c(C(F)(F)F)oc2cc(OC(=O)c3ccc(C)cc3)ccc2c1=O,·,·,·,·,·,-1.1%
CN(C)c1ccc(/C=N/n2c(-c3cccnc3)n[nH]c2=S)cc1,-2.2%,-33.6%,-4.2%,-7.3%,1.7%,?
O=[N+]([O-])c1ccc2c(OCc3nnc(-c4ccccc4Br)o3)ncnc2c1,?,-3.3%,?,13µM*,-9.9%,4.9%
CC1CCN(S(=O)(=O)c2ccc(C(=O)Nc3ccccc3-c3nc4ccccc4[nH]3)cc2)CC1,16.4µM*,-0.2%,?,?,-12.7%,1.5%
NC(=O)CSc1nc2scc(-c3ccc(Cl)cc3)c2c(=O)n1Cc1ccccc1,16.4µM*,32.6%,9.2µM*,8.2µM*,-16.1%,-8.2%
CC(C)C(=O)N1N=C(c2ccc(Cl)cc2)CC1c1ccc2nccnc2c1 (stereo not drawn),·,·,·,·,·,1.0%
O=C(NC1CCCCCC1)C1CCN(S(=O)(=O)c2c(Cl)cccc2Cl)CC1,?,·,23.1µM*,23.1µM*,·,0.5%
COC(=O)C(NC(=O)CCc1c(C)nc2cc(-c3cccc(F)c3)nn2c1C)C(C)C (stereo not drawn),·,·,?,18.4µM*,·,-11.9%
Cc1c(C(=O)Nc2ccc(Br)cc2)cnn1C,?,39.7%,-4.8%,-18.1%,-5.5%,10.4%
CC(C)(C)OC(=O)N1CCC(c2c(C(=O)Nc3ccc4c(c3)OCCO4)cnn2-c2ccc(F)cc2)CC1,·,·,?,18.4µM*,·,0.2%
CCc1ccccc1NC(=S)NCC1CCN(c2ccc(OC)cc2)C1 (stereo not drawn),-24.0%,2.51µM*,?,20.6µM*,10µM*,?
COc1ccc(NC(=O)C2CCN(S(=O)(=O)c3ccc(Br)s3)CC2)cc1OC,-12.2%,?,-5.3%,-26.0%,-1.4%,-1.6%
CC(C)C[C@@H](CN1CCC[C@H]1CN1C(=O)C(=O)NC[C@@H]1Cc1ccccc1)N1C[C@H](Cc2ccccc2)N(CC2CCCCCC2)C(=O)C1=O,·,·,18.4µM*,?,·,-7.0%
Cc1ccc(-c2nn(-c3ccc(F)cc3)cc2C(=O)NCCCN2CCCC2=O)cc1,?,·,0.206µM*,-81.0%,·,0.0%
O=C(Nc1cc(S(=O)(=O)N2CCOCC2)ccc1N1CCCC1)c1ccc(F)cc1,14.6%,·,13µM*,?,·,39.8µM*
COc1ccc(S(=O)(=O)N2CC[C@H]3NC(=O)N(c4ccc(C)cc4)C(=O)[C@H]32)cc1,·,·,·,·,·,3.4%[176 µM]
CC(=O)N1CCc2cc(Br)cc(S(=O)(=O)N3CCCCCC3)c21,?,-9.6%,-19.3%,-14.8%,-4.5%,0.0%
CCN(CC)CCN(C(=O)c1ccc(C(=O)c2ccccc2)cc1)c1nc2c(OC)cccc2s1,-10.8%,-29.8%,?,-22.9%,-5.5%,i
CCOC(=O)C1CCN(S(=O)(=O)c2cccc3nonc23)CC1,-1.2%,-27.0%,9.0%,-10.4%,2.4%,0.0%
C=CCN1C(c2cccc(C(F)(F)F)c2)=CS/C1=C(\C#N)c1nnc(N2CCOCC2)n1-c1ccccc1,·,·,23.1µM*,?,·,-6.5%
Cc1ccc(CNC(=S)NC2CCC(C(C)(C)C)CC2)cc1 (stereo not drawn),-4.7%,2.82µM*,?,23.1µM*,5.01µM*,?
O=C1CN(C(=O)Nc2ccccc2Cl)C(c2ccccc2)c2c(sc3c2CCCC3)N1 (stereo not drawn),·,·,23.1µM*,?,·,-10.6%
Cc1ccc2nc(SCC(=O)NC3CCCC3)nc(=O)n2c1,2.5%,·,-1.7%,-4.0%,·,-15.6%
SMILES,ELG1 DNA repair,RORgamma inh,DT40 TDP1 CPT,TDP1 cell noCPT,VP16 counter,ALOX12 inh
Cc1ccccc1Nc1c(-c2ccsc2)nc2c(C)cccn12,·,·,16.4µM*,20.6µM*,·,?
Cc1ccc(NC(=O)Cn2c(=O)n(CCCCC(=O)NCc3ccco3)c(=O)c3ccccc32)cc1,?,17.1%,?,14.6µM*,-4.1%,0.0%
COc1cccc([S+](=O)([O-])N2CCC3(CC2)CC(=O)c2ccc(Cl)cc2O3)c1,·,·,·,·,·,-20.6%
CCOc1ccc(N(Cc2ccccc2)C(=O)c2nc(SC)ncc2Cl)cc1,·,·,13µM*,6.51µM*,·,?
COc1cc(C(=O)N/N=C/c2sc(=O)n(-c3ccccc3)c2Cl)cc(OC)c1OC,-7.2%,-19.8%,?,?,?,2.1%
O=C(NCc1ccc2c(c1)CCN2C(=O)c1ccncc1)c1cccc(Cl)c1,·,·,20.6µM*,?,·,-13.3%
CCC1COCCN1Cc1cn(-c2ccccc2)nc1-c1ccc(OC)cc1F (stereo not drawn),·,·,·,·,·,14.1%
Cc1ccc2c(C)c(CCC(=O)Nc3ccc(F)cc3Cl)c(=O)oc2c1,·,·,·,·,·,12.5%
CC(C)(C)c1nnc2sc(SCC(=O)c3cccs3)nn2c1=O,15.5%,-38.8%,?,25.9µM*,?,?
N#Cc1cc2c(nc1SCC(=O)Nc1sc3c(c1C#N)CCC3)CCC2,?,18.1%,-8.5%,-24.1%,?,-0.8%
CCOC(=O)CSC1=C(C#N)C(c2ccccc2OCC)C(C#N)C(=O)N1 (stereo not drawn),18.7%,-0.9%,14.6µM*,18.4µM*,-2.6%,?
O=C(Nc1ccccc1)Nc1ccc(F)cc1F,?,5.4%,?,23.1µM*,5.0%,-15.4%
COC(=O)C1=C(C(=O)OC)SC(=C(Cl)C(=S)Sc2ccccc2)S1,·,·,·,·,·,-6.4%
COc1ccccc1-c1[nH]ncc1CN1CCCCCNC(=O)[C@@H]2CCC[C@@H]21,·,·,·,·,·,i
COC1=CC(=O)c2nc(Cl)ccc2C1=O,·,·,0.581µM*,1.03µM*,·,?
O=C(Nc1c(NC2CCCCC2)c2ccccc2oc1=O)c1ccccc1Cl,·,·,·,·,·,6.1%
CS(=O)(=O)N1CCC(OC2CCN(C(=O)Nc3ccc(F)cc3F)CC2)CC1,·,·,·,·,·,15.4%
CC(C)CNC(=O)C1CCc2sc(C(=O)N3CCCCCC3)cc2C1 (stereo not drawn),·,·,·,·,·,6.4%
COC(=O)c1ccc(N/C=C/C(=O)c2ccc(Cl)c(Cl)c2)cc1,·,·,·,·,·,15.7%
O=S(=O)(NC[C@H]1OC[C@@H](NCc2ccccn2)[C@@H]1O)c1ccccc1,·,·,·,·,·,76.9%[176 µM]
O=C(Nc1ccccc1C(=O)OCc1cc(=O)n2ccsc2n1)c1cccc(F)c1,·,·,18.4µM*,11.6µM*,·,-17.8%
COc1cc(OC)cc(C(=O)NC(=S)NCc2ccco2)c1,1.6%,5.01µM*,?,?,11.2µM*,?
Cc1cc(=O)oc2c(C)c3oc(/C(=N/O)c4ccccc4)c(C)c3cc12,·,·,·,·,·,2.0%
